Results filed as inconclusive are left out. Activity calls are given as the source filed them. The call rests on the fitted dose curve; in most records, active means well fitted cell-killing curve with a large enough effect in the repeat runs; inconclusive means weak or mixed curves, or effect the other way; inactive means no such curve, though single readings can be large or run the other way.
Assay: qHTS assay for identifying genotoxic compounds that show differential cytotoxicity against isogenic chicken DT40 cell lines with known DNA damage response pathways - Rev3 mutant cell line (AID 743014); further: nearly all actives have a fitted effect of over 55% in size
Conditions: chicken DT40 Rev3-/- viability, CellTiter-Glo, 40 h; series mostly up to 68.4 µM; activity, negative = cytotoxicity: at the top concentration
Description: National Center for Advancing Translational Sciences [NCATS]
NIH Chemical Genomics Center [NCGC]
U.S. Environmental Protection Agency [EPA]
National Institutes of Environmental Health Sciences [NIEHS]
National Toxicology Program [NTP]
U.S. Food and Drug Administration [FDA]
DNA repair pathways play a critical role in cellular homeostasis by repairing DNA damage induced by endogenous processes and xenobiotics. Isogenic chicken DT40 cell lines deficient in different DNA repair pathways can be used to identify genotoxic compounds and aid in characterizing the nature of the DNA damage induced. Two DNA repair-deficient cell lines with disrupted genes, Rad54/Ku70 or Rev3, were used to screen the Tox21 10K compound library. Possible genotoxicity was based on the presence of a significant increase in cytotoxicity in one or more of the DNA repair-deficient cell lines compared to that observed in the parental DNA repair-proficient cell line. CellTiter Glo viability assay (Promega, Madison, WI) was used to measure cell viability in these cells after compound treatment. This assay includes the data from the Rev3 mutant cell line.
Tox21 Assay Protocol Summary:
300 DT40 mutant cells in 5 uL/well were dispensed into white, solid-bottom 1536-well plates using a Multidrop Combi (ThermoFisher Scientific, Waltham, MA) dispenser. After the assay plates were incubated at 37 C/5% CO2 for approximately 0.5 hour, 23 nL of compounds dissolved in DMSO, positive controls or DMSO only was transferred into the assay plate by a pintool work station (Kalypsys, San Diego, CA). The assay plates were incubated at 37 C/5% CO2 for 40 hours. After 5 uL per well of CellTiter-Glo reagent was added into each well of the assay plates, the plates were incubated for 30 min at room temperature and the luminescence intensity of the plates was measured using a ViewLux (PerkinElmer, Shelton, CT) plate reader.
On the % scale 0 is the no-effect control and ±100 the full control effect; potency means the concentration at half of the fitted maximal effect.

Question: With `O=C(O)c1ccccc1[O-].O=C(O)c1ccccc1[O-].[Zn+2]` as the compound, how does the “activity, negative = cytotoxicity” value read?
Answer: The value was 5.71% (inactive).

Question: With `Clc1ccc([C@@H]2C[C@H]3CC[C@@H]2N3)cn1` as the compound, how does the “activity, negative = cytotoxicity” value read?
Answer: Its value is -3.34% (inactive).

Question: For `CN1C2CCC1CC(OC(c1ccccc1)c1ccc(Cl)cc1)C2` (stereo not given), which Potency is on record?
Answer: The Potency was 2.98 µM (active).

Question: With `CCC(=O)O[C@H]1[C@@H](N2CCCCC2)C[C@H]2[C@@H]3CC[C@H]4C[C@H](OC(C)=O)[C@@H](N5CCCCC5)C[C@]4(C)[C@H]3CC[C@@]21C` as the compound, how does the Potency read?
Answer: The Potency was 3.35 µM (active).

Question: For `CNC(C)[C@@H]1CC[C@@H](N)[C@@H](O[C@H]2[C@H](O)[C@@H](O[C@H]3OC[C@](C)(O)[C@H](NC)[C@H]3O)[C@H](N)C[C@@H]2N)O1` (stereo not given in full), which “activity, negative = cytotoxicity” value is on record?
Answer: Its value is 8.72% [at 31.4 µM] (inactive).

Question: Which Potency does the source give for `C[C@]12CC[C@H]3[C@@H](CCC4=CC(=O)CC[C@@]43C)[C@@H]1CC[C@@H]2OC(=O)CCc1ccccc1` here?
Answer: The Potency was 8.63 µM (active).

Question: Which Potency does the source give for `CC(=O)O[C@H]1C[C@H](O[C@H]2[C@@H](O)C[C@H](O[C@H]3[C@@H](O)C[C@H](OC4CC[C@@]5(C)C(CC[C@@H]6[C@@H]5CC[C@]5(C)[C@@H](C7=CC(=O)OC7)[C@@H](O)C[C@]65O)C4)O[C@@H]3C)O[C@@H]2C)O[C@H](C)[C@H]1O[C@@H]1O[C@H](CO)[C@@H](O)[C@H](O)[C@H]1O` (stereo not given in full) here?
Answer: The Potency was 2.66 µM (active).

Question: With `CCC(=O)O[C@](Cc1ccccc1)(c1ccccc1)[C@H](C)CN(C)C` as the compound, how does the Potency read?
Answer: The Potency was 60.3 µM (active).

Question: With `COc1cc(C[C@H](C)N)c(OC)cc1Br` as the compound, how does the Potency read?
Answer: The Potency was 62.7 µM (active).

Question: Which Potency does the source give for `C#C[C@]1(OC(=O)CCCCCC)CC[C@H]2[C@@H]3CCC4=CC(=O)CC[C@@H]4[C@H]3CC[C@@]21C` here?
Answer: The Potency was 5.96 µM (active).
